Structures can show the parent of a compound that is named as a salt.

The experiment concerns Saccharomyces cerevisiae BY4741 SeMeCo community. In words: z-score of subpopulation abundance vs DMSO median, subpopulation auxotrophic for HLU; higher = larger share of this subpopulation than in DMSO controls. Conditions: 10 µM; 24 h; SM minimal medium; subpopulation (auxotrophy): HLU. The protocol: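 Fluorescent four-plasmid SeMeCo (self-establishing metabolically cooperating S. cerevisiae BY4741 community; plasmids pH-mRuby2, pL-mWasabi, pU-eCFP, pM-TagRFP657) was grown 24 h in minimal SM medium with each Selleck FDA-approved drug at 10 µM in 384-well plates. Cells were fixed and imaged by high-content confocal microscopy. For each auxotrophic subpopulation (and the prototroph), a z-score gives the deviation from the DMSO vehicle-control population median.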
Consider `Oc1cccc2cccnc12` [8-Hydroxyquinoline], for which the “z-score of subpopulation abundance” value was -0.85. As for `CN1[C@@H]2C[C@@H](OC(=O)[C@H](CO)c3ccccc3)C[C@H]1[C@@H]1O[C@@H]12` [Scopolamine HBr trihydrate], the “z-score of subpopulation abundance” value is -0.91.

Turning to `C=C(C)[C@H]1Cc2c(ccc3c2O[C@@H]2COc4cc(OC)c(OC)cc4[C@@H]2C3=O)O1` [Rotenone (Barbasco)], the “z-score of subpopulation abundance” value stood at 1.77. For `CCN(C)C(=O)Oc1cccc([C@H](C)N(C)C)c1` [Rivastigmine] the value was -0.24; for `Cn1cc(C2=C(c3cn(C4CCN(Cc5ccccn5)CC4)c4ccccc34)C(=O)NC2=O)c2ccccc21`, 0.26; for `O=C(O[C@H]1C[N+]2(CCCOc3ccccc3)CCC1CC2)C(O)(c1cccs1)c1cccs1` [Aclidinium Bromide], -0.54. Regarding `CN(C)[C@@H]1C(=O)C(C(N)=O)=C(O)[C@@]2(O)C(=O)C3=C(O)c4c(O)ccc(Cl)c4[C@@](C)(O)[C@H]3C[C@@H]12` [Chlortetracycline HCl], the “z-score of subpopulation abundance” value was -0.5. As for `CN1C(=O)COc2c(C(=O)NC3CN4CCC3CC4)cc(Cl)cc21` (stereo not given) [Azasetron HCl], the figure is -0.64; as for `COc1cc2c(cc1OC)C1CC(=O)C(CC(C)C)CN1CC2` (stereo not given) [Tetrabenazine (Xenazine)], -0.31; as for `CN(C)C(=O)Oc1cccc([N+](C)(C)C)c1` [Neostigmine Bromide], 0.32.

In the case of `Nc1ccncc1` [4-Aminopyridine], the “z-score of subpopulation abundance” value turned out to be 0.05.

As to `C=CN1CCCC1=O.II` [Povidone iodine], the “z-score of subpopulation abundance” value was 2.59. `COc1ccc(C(CN(C)C)C2(O)CCCCC2)cc1` (stereo not given) [Venlafaxine HCl]: the “z-score of subpopulation abundance” value is -0.14. As for `COC(=O)C1=CCCN(C)C1` [Arecoline HBr], the figure is 0.06; as for `COc1ccc(C=O)cc1` [p-Anisaldehyde], -0.91. As for `CC(NC(C)(C)C)C(=O)c1cccc(Cl)c1` (stereo not given) [Amfebutamone (Bupropion) HCl], the figure is -0.82; as for `Oc1cc(Cl)ccc1Oc1ccc(Cl)cc1Cl` [Triclosan], 2.87; as for `CN1[C@@H]2CC[C@H]1C[C@@H](OC(=O)[C@H](CO)c1ccccc1)C2` [Hyoscyamine], 0.2. For `NC(=O)CN1CCCC1=O` [Piracetam] the value was 1.5; for `CC[C@@H](C(N)=O)N1CCCC1=O` [Levetiracetam], -0.28; for `CCN(CC)CCOC(=O)C(O)(c1ccccc1)c1ccccc1` [Benactyzine hydrochloride], 0.38. `CCOC(=O)Nc1ccc(NCc2ccc(F)cc2)cc1N` [Retigabine 2HCl]: the “z-score of subpopulation abundance” value was -0.42. `NCC(O)c1ccc(O)cc1` (racemic) [(+,-)-Octopamine HCl]: the “z-score of subpopulation abundance” value was -0.28. Take `CC[C@H]1CN2CC[C@]3(C(=O)Nc4ccccc43)[C@@H]2C[C@@H]1/C(=C\OC)C(=O)OC` [Rhynchophylline]: the “z-score of subpopulation abundance” value came to 0.21.

Turning to `C[N+]1(C)[C@@H]2C[C@@H](OC(=O)[C@H](CO)c3ccccc3)C[C@H]1[C@@H]1O[C@@H]12` [Methscopolamine], the “z-score of subpopulation abundance” value was 0.5. As for `CCCCCCCCCCCCCCCC[n+]1ccccc1` [Cetylpyridinium Chloride], the figure is 9.76.

Turning to `O=c1cccc2n1C[C@@H]1CNC[C@H]2C1` [Cytisine], the “z-score of subpopulation abundance” value is -0.22. As for `C[CH2][Hg][S]c1ccccc1C(=O)[O-].[Na+]` [Thimerosal], the figure is 15.9; as for `N#Cc1nn(-c2c(Cl)cc(C(F)(F)F)cc2Cl)c(N)c1[S+]([O-])C(F)(F)F` (stereo not given) [Fipronil], -1. For `C[N+]12CCC(CC1)C(OC(=O)C(O)(c1ccccc1)c1ccccc1)C2` (stereo not given) [Clidinium Bromide] the value was -0.31. As for `Nc1nc(N)nc(NC2CC2)n1` [Cyromazine], the figure is 0.88; as for `CN(C)[C@@H]1C(=O)C(C(N)=O)=C(O)[C@@]2(O)C(=O)C3=C(O)c4c(O)cccc4[C@@](C)(O)[C@H]3C[C@@H]12` [Tetracycline HCl], 0.02.

As for `CN(C)C(=O)Oc1ccc[n+](C)c1` [Pyridostigmine Bromide], the “z-score of subpopulation abundance” value is -0.68. On to `CC(=O)OCC1=C(C(=O)O)N2C(=O)C(N)C2SC1` (stereo not given) [7-Aminocephalosporanic acid], for which the “z-score of subpopulation abundance” value is -0.25. For `CC1(C)SC2C(N)C(=O)N2C1C(=O)O` (stereo not given) [6-Aminopenicillanic acid] the value was -0.15; for `C[C@@H]1O[C@@H](O[C@H]2C[C@@H](O)[C@]3(CO)[C@H]4[C@H](O)C[C@]5(C)[C@@H](C6=CC(=O)OC6)CC[C@]5(O)[C@@H]4CC[C@]3(O)C2)[C@H](O)[C@H](O)[C@H]1O` [Ouabain], -1.06; for `CN(C)[C@@H]1C(=O)C(C(N)=O)=C(O)[C@@]2(O)C(=O)C3=C(O)c4c(O)cccc4[C@@](C)(O)[C@H]3[C@H](O)[C@@H]12` [Oxytetracycline Dihydrate], 0.15. Consider `CC(C)=CCOc1c2occc2cc2ccc(=O)oc12` [Imperatorin], for which the “z-score of subpopulation abundance” value stood at 0.14. On to `C#C[C@]1(O)C=C[C@H]2[C@@H]3CCC4=CC(=O)CC[C@@H]4[C@H]3CC[C@@]21CC` [Gestodene], for which the “z-score of subpopulation abundance” value turned out to be 0.11. As for `COc1ccc2[nH]cc(CCN)c2c1` [5-Methoxytryptamine], the figure is 0.69.

Source of the values: the supplement of paper PMC8975748.
